From PubChem BioAssay (Tox21)
A number with no mark means an inactive call. Results filed as inconclusive are left out. Entries that show only a call come without a potency. Active and inactive are the calls of the source. Unless noted, calls come from the whole dose curve; as a rule, active = well fitted curve in the direction sought with a large enough effect in the repeat runs; inconclusive = weak or mixed curves; inactive = no such curve, though single readings can be large; an effect the other way counts as inactive or inconclusive.

Columns and labels:
[1] = qHTS assay to identify small molecule agonists of the estrogen receptor alpha (ER-alpha) signaling pathway in the presence of an antagonist - cell viability counter screen (AID 1259386);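 note: series mostly up to about 92 µM; cells exposed to compounds for 22 h at 37 °C before the viability read; nearly all actives have a fitted effect of over 30% in size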
Outline: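 VM7Luc4E2, stripped-serum pre-culture 5 d; 24hr plating; +ICI-182,780 10.0nM final; cpds 15 conc, 22hr, 37C/5% CO2; CellTiter-Fluor added at 21hr, fluorescence 1hr later.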

[2] = biological target: Progesterone receptor (Homo sapiens) (UniProt P06401); experiment: qHTS assay to identify small molecule agonists of the progesterone receptor (PR) signaling pathway (AID 1346784; calls by dose curve; note: nearly all actives have a fitted effect of over 30% in size)
Outline: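 Fluorescence from LiveBLAzer B/G FRET substrate cleavage (2 hr, RT) reported PR activation in PR-UAS-bla HEK 293T cells treated 16 hr at 37C/5% CO2 with compounds; medium contained 2% charcoal-stripped FBS.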

[3] = qHTS assay to identify small molecule antagonists of the TGF-beta/Smad signaling pathway - cell viability counter screen (AID 1346824); note: nearly all actives have a fitted effect of over 50% in size
Outline: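 SBE-bla HEK 293T cells, incubated overnight, then compound plus 0.25 ng/mL TGF-beta1 (stock added) for 5 hr at 37 C. Viability was read in the same wells by CellTiter-Glo luminescence after 30 min at room temperature.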

[4] = qHTS assay to identify small molecule agonists of the TGF-beta/Smad signaling pathway - cell viability counter screen (AID 1346829); note: top concentration of the series differs between compounds; nearly all actives have a fitted effect of over 45% in size
Outline: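 HEK 293T SBE-bla line, 5 hr compound exposure at 37 C, multiplexed CellTiter-Glo viability read by luminescence.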

[5] = qHTS assay to identify small molecule agonists of the TGF-beta/Smad signaling pathway (AID 1346859; active = well fitted activation curve with a large enough effect in the signal ratio in the repeat runs, not every such curve was filed as active; the % refers to the signal ratio; note: series mostly up to about 77 µM)
Outline: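 After overnight seeding, SBE-bla HEK 293T cells are dosed with compounds in DMSO and kept 5 hr at 37 C, 5% CO2. LiveBLAzer-type FRET substrate is then applied for 2 hr at room temperature.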

[6] = Caspase-3/7 induction in HepG2 cells by small molecules, qHTS assay (AID 1346978); note: nearly all actives have a fitted effect of over 15% in size
Outline: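 Wild-type HepG2 cells, 2,000/well, settled 5 hr at 37 C and 5% CO2, then compound-treated for 17 hr; caspase-3/7 activity read by luminescent Caspase-Glo 3/7 after 30 min at room temperature.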

[7] = Caspase-3/7 induction in CHO-K1 cells by small molecules, qHTS cell viability counter screen (AID 1346979); note: nearly all actives have a fitted effect of over 35% in size
Outline: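 Viability readout by fluorescence (CellTiter-Fluor) on wild-type CHO-K1 cells exposed for 16hr at 37C and 5% CO2 to compounds delivered in DMSO; reagent incubated 1hr before reading.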

[8] = Caspase-3/7 induction in HepG2 cells by small molecules, qHTS cell viability counter screen (AID 1346981); note: series mostly up to about 92 µM; nearly all actives have a fitted effect of over 30% in size
Outline: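 HepG2, WT, 2,000 cells/well; 5 hr pre-incubation 37 C/5% CO2; compound pin-transferred from DMSO; 16 hr exposure; CellTiter-Fluor, 1 hr; fluorescence read.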

[9] = biological target: Nuclear receptor subfamily 1 group I member 2 (Homo sapiens) (UniProt O75469); experiment: Human pregnane X receptor (PXR) small molecule agonists, qHTS assay (AID 1346982); note: nearly all actives have a fitted effect of over 35% in size; note: potency is the fitted concentration of half-maximal effect
Outline: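 Luciferase signal from ONE-Glo (30 min, room temperature) measured activation of hPXR-driven CYP3A4 reporter expression in PXR-Luc HepG2 cells treated with compounds for 24 hr at 37 C.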

[10] = biological target: Cytochrome P450 2D6 (Homo sapiens) (UniProt P10635); experiment: Cytochrome P450 Family 2 Subfamily D Member 6 (CYP2D6) small molecule antagonists: luciferase reporter qHTS assay (AID 1671196); note: nearly all actives have a fitted effect of over 50% in size; note: potency is the fitted concentration of half-maximal effect
Outline: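 Read-out is luminescence from luciferin formed by CYP2D6 turnover of a proluciferin substrate, recorded as relative luminescence units. Reactions ran 1 h at room temperature after NADPH regeneration solution was added.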

[11] = Human pregnane X receptor (PXR) small molecule agonists, qHTS cell viability counter screen (AID 1346977); note: nearly all actives have a fitted effect of over 50% in size
Outline: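 Viability counter screen: CellTiter-Fluor signal in PXR-Luc HepG2 cells, 24hr compound exposure, 37C, 5% CO2.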

[12] = qHTS assay to identify small molecule antagonists of the progesterone receptor (PR) signaling pathway - cell viability counter screen (AID 1346798); note: nearly all actives have a fitted effect of over 50% in size; note: potency is the fitted concentration of half-maximal effect
Outline: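 CellTiter-Glo luminescence; PR-UAS-bla HEK293T, 3,000 cells/well; compound + R5020, 16 hr, 37C/5% CO2; 30 min RT before read.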

[13] = biological target: Thyrotropin-releasing hormone receptor (Homo sapiens) (UniProt P34981); experiment: qHTS assay to identify small molecule antagonists of the thyrotropin-releasing hormone receptor (TRHR) signaling pathway (AID 1346877; active = well fitted inhibition curve with a large enough effect in the repeat runs, not every such curve was filed as active; note: series mostly up to about 51 µM)
Outline: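 Intracellular calcium fluorescence, read kinetically every second over 3 min, reports TRH-evoked signalling in HEK293 cells carrying TRHR. Test compounds were added 5 min ahead of a 1 nM TRH challenge.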

[14] = biological target: Thyrotropin-releasing hormone receptor (Homo sapiens) (UniProt P34981); experiment: qHTS assay to identify small molecule agonists of the thyrotropin-releasing hormone receptor (TRHR) signaling pathway (AID 1346891; calls by dose curve; note: potency is the fitted concentration of half-maximal effect;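 for activation: HEK293 cells expressing TRHR with calcium dye readout; series mostly up to about 58 µM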)
Outline: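 Compounds were tested as agonists at 15 concentrations, in triplicate, on TRHR-Hek293 cells; calcium-sensitive dye fluorescence was recorded for 3 min following addition.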

[15] = Caspase-3/7 induction in CHO-K1 cells by small molecules, qHTS assay (AID 1346980); note: nearly all actives have a fitted effect of over 15% in size
Outline: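 Wild-type CHO-K1 cells exposed to compounds for 17hr at 37 C, 5% CO2. Caspase-3/7 activity then measured by Caspase-Glo 3/7 luminescence after 30min at room temperature.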

[16] = biological target: Nuclear receptor subfamily 1 group I member 2 (Rattus norvegicus) (UniProt Q9R1A7); experiment: Rat pregnane X receptor (rPXR) activation by small molecules, qHTS assay (AID 1346983); conditions: rPXR luciferase reporter cells, One-Glo luminescence, 24 h; max activation: active compounds read high; note: nearly all actives have a fitted effect of over 20% in size
Outline: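 Cell-based rPXR activation assay: rPXR cells, 2,000 per well, rested 5hr at 37 C, then exposed to compounds in DMSO for 24 hr at 37 C. Luciferase activity read by One-Glo luminescence after 30 min at room temperature.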

[17] = biological target: Nuclear receptor subfamily 1 group I member 2 (Homo sapiens) (UniProt O75469); experiment: CYP3A4 induction through human pregnane X receptor (PXR) by small molecules, qHTS assay (AID 1346984); note: nearly all actives have a fitted effect of over 40% in size; note: potency is the fitted concentration of half-maximal effect
Outline: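 Luminescence readout: luciferase signal after One-Glo (30 min, room temperature), following 3 h at 37C with 3uM final Luciferin-IPA P450 substrate. Cells were DPX-2 (HepG2, PXR/CYP3A4-luc co-transfected) dosed for 24 h.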

[18] = biological target: Nuclear receptor subfamily 1 group I member 2 (Homo sapiens) (UniProt O75469); experiment: Human pregnane X receptor (PXR) activation by small molecules, qHTS assay (AID 1346985); note: nearly all actives have a fitted effect of over 40% in size
Outline: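 DPX-2 cells (HepG2 co-transfected with a PXR response element and a CYP3A4-promoter luciferase construct) were seeded at 2,000 per well, rested 5 hr at 37C, then exposed to DMSO-dissolved compounds for 24 hr. Activation was read as luciferase luminescence.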

[19] = qHTS assay to identify small molecule agonists of the progesterone receptor (PR) signaling pathway - cell viability counter screen (AID 1346799; calls by dose curve; note: nearly all actives have a fitted effect of over 45% in size)
Outline: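 In parallel with the beta-lactamase readout, cytotoxicity toward PR-UAS-bla HEK293T cells was measured by CellTiter-Glo luminescence following 16 hr compound incubation in 2% charcoal-stripped FBS medium.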

Cytochrome P450 2D6 (Homo sapiens), sequence (P10635 whole entry, looked up): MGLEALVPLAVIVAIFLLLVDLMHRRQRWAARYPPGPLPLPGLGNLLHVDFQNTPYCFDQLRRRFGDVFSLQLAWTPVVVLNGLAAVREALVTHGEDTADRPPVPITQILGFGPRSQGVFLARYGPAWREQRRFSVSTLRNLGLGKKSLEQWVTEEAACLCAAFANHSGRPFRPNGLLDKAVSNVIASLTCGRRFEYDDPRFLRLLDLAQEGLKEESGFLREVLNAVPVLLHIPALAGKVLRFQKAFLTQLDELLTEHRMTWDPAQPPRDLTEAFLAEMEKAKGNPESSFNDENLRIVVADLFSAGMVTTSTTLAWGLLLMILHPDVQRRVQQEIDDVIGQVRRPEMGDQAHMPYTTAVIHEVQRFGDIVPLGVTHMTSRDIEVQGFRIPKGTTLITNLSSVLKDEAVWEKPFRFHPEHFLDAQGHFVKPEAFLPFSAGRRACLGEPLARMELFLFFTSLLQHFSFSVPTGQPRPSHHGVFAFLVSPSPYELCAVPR
Thyrotropin-releasing hormone receptor (Homo sapiens), sequence (P34981 whole entry, looked up): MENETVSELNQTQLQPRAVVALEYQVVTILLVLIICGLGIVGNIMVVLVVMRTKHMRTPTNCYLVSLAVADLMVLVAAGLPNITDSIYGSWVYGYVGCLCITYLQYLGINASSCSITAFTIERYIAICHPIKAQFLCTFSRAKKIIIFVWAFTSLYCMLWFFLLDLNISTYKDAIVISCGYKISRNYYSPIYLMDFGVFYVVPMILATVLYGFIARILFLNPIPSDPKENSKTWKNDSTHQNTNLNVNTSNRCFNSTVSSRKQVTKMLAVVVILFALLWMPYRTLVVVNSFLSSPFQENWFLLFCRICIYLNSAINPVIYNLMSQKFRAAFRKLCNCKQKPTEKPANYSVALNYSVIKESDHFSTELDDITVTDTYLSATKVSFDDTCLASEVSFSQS
Nuclear receptor subfamily 1 group I member 2 (Homo sapiens), sequence (O75469 whole entry, looked up): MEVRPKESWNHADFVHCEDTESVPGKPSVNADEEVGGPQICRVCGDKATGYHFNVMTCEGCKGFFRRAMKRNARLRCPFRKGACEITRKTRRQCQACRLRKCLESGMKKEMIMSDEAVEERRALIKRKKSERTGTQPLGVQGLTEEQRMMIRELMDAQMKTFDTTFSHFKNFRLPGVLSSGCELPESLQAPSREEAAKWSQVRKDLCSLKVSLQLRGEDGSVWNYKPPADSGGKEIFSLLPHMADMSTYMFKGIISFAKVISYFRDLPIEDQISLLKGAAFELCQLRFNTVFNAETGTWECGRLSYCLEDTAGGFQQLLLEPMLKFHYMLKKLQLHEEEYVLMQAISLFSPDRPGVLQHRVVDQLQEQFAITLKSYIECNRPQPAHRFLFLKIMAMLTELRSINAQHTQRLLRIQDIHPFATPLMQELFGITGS
Nuclear receptor subfamily 1 group I member 2 (Rattus norvegicus), sequence (Q9R1A7 whole entry, looked up): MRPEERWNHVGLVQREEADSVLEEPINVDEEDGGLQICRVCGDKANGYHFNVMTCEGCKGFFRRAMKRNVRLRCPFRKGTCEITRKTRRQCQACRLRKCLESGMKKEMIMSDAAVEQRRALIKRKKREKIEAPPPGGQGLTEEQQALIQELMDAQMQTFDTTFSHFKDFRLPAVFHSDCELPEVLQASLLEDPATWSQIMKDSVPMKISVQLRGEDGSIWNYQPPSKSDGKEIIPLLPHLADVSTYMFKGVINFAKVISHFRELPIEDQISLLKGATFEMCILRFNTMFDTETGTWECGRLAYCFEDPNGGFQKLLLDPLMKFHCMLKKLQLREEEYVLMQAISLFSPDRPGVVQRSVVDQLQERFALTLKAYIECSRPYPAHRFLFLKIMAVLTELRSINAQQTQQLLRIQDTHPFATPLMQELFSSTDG
Progesterone receptor (Homo sapiens), sequence (P06401 whole entry, looked up): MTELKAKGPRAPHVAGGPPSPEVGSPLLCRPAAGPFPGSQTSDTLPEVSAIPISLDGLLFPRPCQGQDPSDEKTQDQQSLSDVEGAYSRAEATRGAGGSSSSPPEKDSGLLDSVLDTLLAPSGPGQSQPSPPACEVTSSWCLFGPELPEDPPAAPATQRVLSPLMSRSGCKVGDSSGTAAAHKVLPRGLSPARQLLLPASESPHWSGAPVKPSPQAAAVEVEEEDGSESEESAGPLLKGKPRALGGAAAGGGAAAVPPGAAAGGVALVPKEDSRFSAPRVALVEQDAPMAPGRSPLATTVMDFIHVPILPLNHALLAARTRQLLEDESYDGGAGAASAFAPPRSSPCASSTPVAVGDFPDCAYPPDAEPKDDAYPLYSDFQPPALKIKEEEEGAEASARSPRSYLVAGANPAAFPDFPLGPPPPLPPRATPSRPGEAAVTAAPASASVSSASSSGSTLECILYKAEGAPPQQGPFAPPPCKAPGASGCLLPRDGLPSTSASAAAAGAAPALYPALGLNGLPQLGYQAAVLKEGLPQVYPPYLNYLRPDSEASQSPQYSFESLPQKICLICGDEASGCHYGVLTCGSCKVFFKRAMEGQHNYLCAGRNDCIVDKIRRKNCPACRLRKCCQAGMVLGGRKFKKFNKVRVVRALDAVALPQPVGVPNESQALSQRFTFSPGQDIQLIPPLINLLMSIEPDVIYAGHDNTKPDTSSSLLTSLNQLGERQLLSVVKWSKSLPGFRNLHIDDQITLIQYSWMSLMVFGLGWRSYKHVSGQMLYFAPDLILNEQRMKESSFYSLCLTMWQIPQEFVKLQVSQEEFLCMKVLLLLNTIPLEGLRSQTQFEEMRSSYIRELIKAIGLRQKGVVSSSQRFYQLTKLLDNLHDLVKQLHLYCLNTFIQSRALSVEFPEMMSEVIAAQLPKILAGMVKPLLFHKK

C[C@@H](C1=C(CCN(C)C)Cc2ccccc21)c1ccccn1
Potency [1]: inactive | outcome [2]: inactive | Potency [3]: inactive | Potency [4]: inactive | outcome [5]: inactive | outcome [6]: inactive | Potency [7]: inactive | Potency [8]: inactive | Potency [9]: inactive | Potency [10]: 11 µM (active)

CCCOc1ccc2nc(NC(=O)OC)[nH]c2c1
Potency [1]: inactive | outcome [2]: inactive | Potency [3]: inactive | Potency [4]: inactive | outcome [5]: inactive | Potency [11]: inactive | outcome [6]: inactive | Potency [8]: inactive | Potency [9]: 3.76 µM (active) | Potency [10]: inactive

COCCOCCOCCOCCOC
Potency [1]: inactive | outcome [2]: inactive | Potency [12]: 21.7 µM (active) | Potency [3]: inactive | Potency [4]: inactive | outcome [5]: inactive | outcome [13]: inactive | Potency [14]: inactive | Potency [11]: inactive | Potency [7]: inactive | Potency [15]: inactive | Potency [8]: inactive | Potency [9]: inactive | Potency [10]: inactive

O=C(O)Cn1c(C(=O)Nc2nc(-c3ccccc3Cl)cs2)cc2ccccc21
Potency [1]: inactive | outcome [2]: inactive | Potency [12]: inactive | Potency [3]: inactive | Potency [4]: inactive | outcome [13]: inactive | Potency [14]: 3.79 µM (active) | Potency [11]: inactive | Potency [8]: inactive | max activation [16]: -0.843% | Potency [17]: inactive | Potency [18]: inactive | Potency [10]: inactive

Cl/C(=C\n1cncn1)c1ccc(Cl)cc1Cl
Potency [1]: inactive | outcome [2]: inactive | Potency [3]: inactive | Potency [4]: inactive | outcome [5]: inactive | outcome [13]: inactive | Potency [14]: inactive | Potency [11]: inactive | outcome [6]: inactive | Potency [7]: inactive | Potency [8]: inactive | max activation [16]: -0.206% | Potency [17]: 22.4 µM (active) | Potency [18]: inactive | Potency [10]: 15.5 µM (active)

CCCCCCCC/C=C\CCCCCCCC(N)=O
Potency [1]: inactive | outcome [2]: inactive | Potency [19]: inactive | Potency [3]: inactive | Potency [4]: inactive | outcome [5]: inactive | outcome [13]: inactive | Potency [11]: inactive | Potency [7]: inactive | Potency [15]: inactive | Potency [8]: inactive | Potency [9]: 15.3 µM (active) | Potency [10]: 50.2 µM (active)

CCCCc1cc2ccccc2c(OCCN(C)C)n1
Potency [1]: inactive | outcome [2]: inactive | Potency [3]: inactive | Potency [4]: inactive | outcome [5]: inactive | outcome [13]: inactive | Potency [14]: inactive | outcome [6]: inactive | Potency [7]: inactive | Potency [15]: inactive | Potency [8]: inactive | Potency [9]: inactive | max activation [16]: 6.03% | Potency [17]: inactive | Potency [18]: inactive | Potency [10]: 4.36 µM (active)

N#Cc1cc2ccccc2c2ccccc12
Potency [1]: inactive | outcome [2]: inactive | Potency [3]: inactive | Potency [4]: inactive | outcome [5]: inactive | outcome [13]: inactive | Potency [14]: inactive | Potency [11]: inactive | outcome [6]: inactive | Potency [7]: inactive | Potency [8]: inactive | Potency [10]: inactive

CC(C)CC=O
Potency [1]: inactive | outcome [2]: inactive | Potency [12]: inactive | Potency [3]: inactive | Potency [4]: inactive | outcome [5]: inactive | outcome [13]: inactive | Potency [11]: inactive | outcome [6]: inactive | Potency [7]: inactive | Potency [15]: inactive | Potency [8]: inactive | Potency [9]: inactive | Potency [10]: inactive

CN(C(=O)CCCOc1ccc2[nH]c(=O)ccc2c1)C1CCCCC1
Potency [1]: inactive | outcome [2]: inactive | Potency [3]: inactive | Potency [4]: inactive | outcome [13]: inactive | Potency [11]: inactive | outcome [6]: inactive | Potency [15]: inactive | Potency [8]: inactive | Potency [10]: inactive
